# Experimental data published in PubChem BioAssay (NCATS).
# Where “and” joins values, the source holds several entries; their conditions need not be identical. Identical values can stand only once. Records with an inconclusive call do not appear. Values without a mark were called inactive. Calls of active or inactive are those of the source. The call rests on the fitted dose curve; in most records, active means well fitted cell-killing curve with a large enough effect; inconclusive means small, poorly fitted or top-dose-only effect, or effect the other way; inactive means no such curve, though single readings can be large or run the other way.
# Experiment: Quantitative High-Throughput drug screen in 47 multiple myeloma cell lines against the NCATS MIPE library collection: PE2_PLB cell viability assay (AID 1919869); further: nearly all actives have a fitted effect of over 35% in size
# Conditions: PE2_PLB myeloma cells viability, ATP luminescence, 48 h; series mostly up to 45.8 µM; viability (% of control): at the top concentration
# Procedure, shortened: (§1)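 Myeloma cells (500/well) treated with MIPE 4.0 compounds for 48 h at 37 °C, 5% CO2. Viability read as ATP via CellTiter-Glo luminescence after 5 min at RT; DMSO-only wells = 100%, media-only = 0% viability.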
# Potency means the concentration at half of the fitted maximal effect.
Compound,Potency,viability (% of control) [%]
COc1cc(Oc2ccnc3cc(OC)c(OC)cc23)ccc1NC(=O)NC(C)c1nccs1 (stereo unspecified),23.5 µM (active),–
COc1nc(-c2ccc3c(c2)OCO3)n(-c2ccc(NC(=O)CSc3ccccc3)cc2)n1,–,109
Cc1c(CN2CCN(C(=O)C(C)C)CC2)sc2c(N3CCOCC3)nc(-c3cnc(N)nc3)nc12,0.0662 µM (active),–
COc1ccc(CC2=NN3C([C@@H](CCc4ccccc4)[C@@H](C)O)=NC(C)C3C(=O)N2)cc1OC (stereo partly specified),–,125
CC(C)OC(=O)C1=CN(C(=O)c2ccc(F)c(F)c2)CC(C)(C)c2c1[nH]c1ccccc21,–,100
N[C@@H]1CONC1=O,–,111
CCn1c(-c2nonc2N)nc2c(C#CC(C)(C)O)ncc(OC[C@H]3CCCNC3)c21,9.35 µM (active),–
O=c1[nH]cnc2[nH]ncc12,18.7 µM (active),–
CC(C=CC1=C(C)CCCC1(C)C)=CC=CC(C)=CC(=O)O,16.6 µM (active),–
COc1ccccc1[C@H](c1cccc2ccccc12)[C@@](C)(C#N)C(=O)N1CCC(c2cccc(C(F)(F)F)c2)CC1,5.9 µM (active),–
CCc1ccc(CCOc2ccc(CC3SC(=O)NC3=O)cc2)nc1 (stereo unspecified),–,105
NC(=O)c1cnccn1,–,134
Cn1cc(-c2ccc3nnc(C(F)(F)c4ccc5ncccc5c4)n3n2)cn1,–,103
CCC(C)n1ncn(-c2ccc(N3CCN(c4ccc(OC[C@H]5CO[C@](Cn6cncn6)(c6ccc(Cl)cc6Cl)O5)cc4)CC3)cc2)c1=O (stereo partly specified),–,91.9
C[C@H](NC(=O)Cc1cc(F)cc(F)c1)C(=O)N[C@@H]1C(=O)N(C)c2ccccc2-c2ccccc21,5.9 µM (active),–
Cc1n[nH]c(C)c1Cc1sc2c(c1C(=O)N1C[C@H](O)CO1)c(=O)n(C)c(=O)n2CC(C)C,0.235 µM (active),–
CN1CCN(CCCN2c3ccccc3Sc3ccc(C(F)(F)F)cc32)CC1,9.35 µM (active),–

Compound,Potency,viability (% of control) [%]
Cc1cc2c(C(C)C)c(O)c(O)c(C=O)c2c(O)c1-c1c(C)cc2c(C(C)C)c(O)c(O)c(C=O)c2c1O,5.9 µM (active),–
CCn1cc(C(=O)O)c(=O)c2cc(F)c(N3CCNC(C)C3)c(F)c21 (stereo unspecified),–,114
COc1ccc(-c2ccc3c(N4CCOC[C@H]4C)nc(N4CCOC[C@H]4C)nc3n2)cc1CO,0.0148 µM (active),–
NNCCc1ccccc1,–,87
CCCCCCCc1ccc(CCc2cccc(O)c2C(=O)O)cc1,20.9 µM (active),–
O=C(Nc1cccnc1)N1CCC(Cc2cccc(Oc3ccc(C(F)(F)F)cn3)c2)CC1,16.6 µM (active),–
CCCc1nc2c(C)cc(-c3nc4ccccc4n3C)cc2n1Cc1ccc(-c2ccccc2C(=O)O)cc1,11.8 µM (active),–
CC1(C)SCCN(S(=O)(=O)c2ccc(OCC#CCO)cc2)[C@@H]1C(=O)NO,–,111
Cn1cnc2c(F)c(Nc3ccc(Br)cc3Cl)c(C(=O)NOCCO)cc21,0.235 µM (active),–
CCCC(CCC)C(=O)O,–,91.2
Cc1cc(C=c2sc3nc4ccccc4n3c2=O)c(C)n1-c1ccccc1,–,95.9
S=C(NCc1ccc2c(c1)OCO2)N1CCN(c2ncnc3c2oc2ccccc23)CC1,6.79 µM (active),–
O=C(Nc1nc2ccccc2n1CCN1CCOCC1)c1cccc([N+](=O)[O-])c1,1.05 µM (active),–
COc1cc2c(cc1OC)CN(CCc1ccc(NC(=O)c3cccc4c(=O)c5cccc(OC)c5[nH]c34)cc1)CC2,20.9 µM (active),–
O=C(O)COCCN1CCN(C(c2ccccc2)c2ccc(Cl)cc2)CC1 (stereo unspecified),–,119
O=C(C=Cc1ccc(/C=C/C(=O)Nc2ccc(C3=NCCN3)cc2)cc1)Nc1ccc(C2=NCCN2)cc1,–,109
Cc1ccc(NC(=O)c2cccc(C(C)(C)C#N)c2)cc1Nc1ccc2ncn(C)c(=O)c2c1,5.9 µM (active),–

# Experiment: Quantitative High-Throughput drug screen in 47 multiple myeloma cell lines against the NCATS MIPE library collection: PCM6_Riken cell viability assay (AID 1919870); further: nearly all actives have a fitted effect of over 30% in size
# Conditions: CellTiter-Glo ATP, 48 h; series mostly up to 45.8 µM; viability (% of control): at the top concentration
# Procedure, shortened: as §1
Compound,Potency,viability (% of control) [%]
COc1cc(Oc2ccnc3cc(OC)c(OC)cc23)ccc1NC(=O)NC(C)c1nccs1 (stereo unspecified),13.2 µM (active),–
COc1nc(-c2ccc3c(c2)OCO3)n(-c2ccc(NC(=O)CSc3ccccc3)cc2)n1,–,116
Cc1c(CN2CCN(C(=O)C(C)C)CC2)sc2c(N3CCOCC3)nc(-c3cnc(N)nc3)nc12,0.235 µM (active),–
COc1ccc(CC2=NN3C([C@@H](CCc4ccccc4)[C@@H](C)O)=NC(C)C3C(=O)N2)cc1OC (stereo partly specified),–,140
CC(C)OC(=O)C1=CN(C(=O)c2ccc(F)c(F)c2)CC(C)(C)c2c1[nH]c1ccccc21,–,85.8
CCn1c(-c2nonc2N)nc2c(C#CC(C)(C)O)ncc(OC[C@H]3CCCNC3)c21,14.8 µM (active),–
O=c1[nH]cnc2[nH]ncc12,–,102
CC(C=CC1=C(C)CCCC1(C)C)=CC=CC(C)=CC(=O)O,14.8 µM (active) and 18.7 µM (active),–
COc1ccccc1[C@H](c1cccc2ccccc12)[C@@](C)(C#N)C(=O)N1CCC(c2cccc(C(F)(F)F)c2)CC1,5.9 µM (active),–
CCc1ccc(CCOc2ccc(CC3SC(=O)NC3=O)cc2)nc1 (stereo unspecified),18.7 µM (active),–
NC(=O)c1cnccn1,–,137
Cn1cc(-c2ccc3nnc(C(F)(F)c4ccc5ncccc5c4)n3n2)cn1,–,108
C[C@H](NC(=O)Cc1cc(F)cc(F)c1)C(=O)N[C@@H]1C(=O)N(C)c2ccccc2-c2ccccc21,5.26 µM (active),–
Cc1n[nH]c(C)c1Cc1sc2c(c1C(=O)N1C[C@H](O)CO1)c(=O)n(C)c(=O)n2CC(C)C,–,104
CN1CCN(CCCN2c3ccccc3Sc3ccc(C(F)(F)F)cc32)CC1,1.48 µM (active),–
Cc1cc2c(C(C)C)c(O)c(O)c(C=O)c2c(O)c1-c1c(C)cc2c(C(C)C)c(O)c(O)c(C=O)c2c1O,6.62 µM (active),–
CCn1cc(C(=O)O)c(=O)c2cc(F)c(N3CCNC(C)C3)c(F)c21 (stereo unspecified),–,114
COc1ccc(-c2ccc3c(N4CCOC[C@H]4C)nc(N4CCOC[C@H]4C)nc3n2)cc1CO,0.0166 µM (active),–
NNCCc1ccccc1,–,97
O=C(Nc1cccnc1)N1CCC(Cc2cccc(Oc3ccc(C(F)(F)F)cn3)c2)CC1,14.8 µM (active),–
Cn1cnc2c(F)c(Nc3ccc(Br)cc3Cl)c(C(=O)NOCCO)cc21,0.166 µM (active),–
Cc1cc(C=c2sc3nc4ccccc4n3c2=O)c(C)n1-c1ccccc1,–,86.7
S=C(NCc1ccc2c(c1)OCO2)N1CCN(c2ncnc3c2oc2ccccc23)CC1,4.81 µM (active),–
O=C(Nc1nc2ccccc2n1CCN1CCOCC1)c1cccc([N+](=O)[O-])c1,1.87 µM (active),–
O=C(O)COCCN1CCN(C(c2ccccc2)c2ccc(Cl)cc2)CC1 (stereo unspecified),–,133
O=C(C=Cc1ccc(/C=C/C(=O)Nc2ccc(C3=NCCN3)cc2)cc1)Nc1ccc(C2=NCCN2)cc1,–,97.2
Cc1ccc(NC(=O)c2cccc(C(C)(C)C#N)c2)cc1Nc1ccc2ncn(C)c(=O)c2c1,–,74.8
